Compound activity deposited in PubChem by National Center for Advancing Translational Sciences (NCATS).
HT1080-NT tox: kills 2HG-producing HT-1080-NT fibrosarcoma cells; HT-1080-NT fibrosarcoma viability, CellTiter-Glo ATP luminescence, 48 h; Potency, µM (highest dose often 46.1 µM), without a hit: at the top dose activity, negative = less viability, actives largely listed as cytotoxic; hit rate 1.6% among 360,000; AID 686970;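 also: NT is the 2HG producing partner of a matched IDH1 knockdown line; 0% = DMSO-treated cells and -100% = media-only wells without cells; nearly all actives have a fitted effect of over 55% in size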
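A 48-hour cytotoxicity screen used HT-1080-NT cells plated 2 hours before compound delivery. ATP-based CellTiter-Glo luminescence measured viability, normalized to DMSO and no-cell controls.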
KB-V1 MDR tox: kills drug-selected multidrug resistant KB-V1 cells | KB-V1 MDR cells viability, CellTiter-Glo, 72 h | Potency, µM (doses to about 46.1 µM), usual class: cytotoxic | hit rate 3.4% among 400,000; also: % is scaled to controls: 0 for no effect and ±100 for the full control effect; nearly all actives have a fitted effect of over 60% in size
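Cytotoxicity via CellTiter-Glo luminescence after 72 h compound exposure at 37 degrees C. Cells: drug-selected KB-V1 line, DMEM phenol-red free plus 10% FBS. Compounds tested at multiple concentrations; normalized data fitted to concentration-effect curves.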
HT1080 IDH1KD tx: kills HT-1080 cells with IDH1 knockdown. HT-1080 IDH1 knockdown viability, ATP luminescence, 48 h. Potency, µM (highest dose often 46.1 µM), without a hit: at the top dose activity, negative = toxicity, usual class: cytotoxic. hit rate 2% among 360,000;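 also: 0% = DMSO wells and -100% = cell-free medium wells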
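In this qHTS, HT-1080 cells depleted of IDH1 are exposed for 48 h at 37 °C to compound titrations. Toxicity is scored from CellTiter-Glo luminescence, with DMSO as full viability and medium alone as none.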
SW480 rerep: DNA re-replication induction in SW480 cells; Potency, µM (doses to about 46.1 µM), without a hit: at the highest dose re-replication activation, actives largely listed as activators; SW480 DNA re-replication, Hoechst DNA content imaging, 48 h; hit rate 1.8% among 340,000; also: % of control where 0% means no effect; nearly all actives have a fitted effect of over 55% in size
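DNA re-replication was detected as more nuclei of elevated Hoechst intensity after 48 hr exposure to compound (23 nL pinned per well of 250 cells).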
MCF10A rereplic: DNA re-replication induction in MCF 10a cells. AID 624296. hit rate 2.9% among 350,000. MCF 10A DNA re-replication, Hoechst nuclear intensity, 48 h. Potency, µM (highest dose often 46.1 µM), for the others: at the top dose activity, positive = re-replication, hits mostly activators; also: % of control where 0% means no effect; nearly all actives have a fitted effect of over 50% in size
KB-3-1 cytotox: KB-3-1 parental cell cytotoxicity | KB-3-1 viability, CellTiter-Glo ATP luminescence, 72 h | Potency, µM (series often up to 46.1 µM), most hits filed as cytotoxic | hit rate 1.4% among 400,000 | AID 1347075; also: % is scaled to controls: 0 for no effect and ±100 for the full control effect; nearly all actives have a fitted effect of over 60% in size
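72 h, 37 °C compound treatment of KB-3-1 parental cells; CellTiter-Glo added, 10 min, luminescence read. Data corrected against DMSO-only plates and normalized before curve fitting.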
Starred values were filed as active, the others as inactive; i = inactive; ? = inconclusive; / = not tested or not shown. Sampled rows, rich in hits. Any-hit rate of the full collection: about 8%. Calls follow the shape of the dose curve; as a rule, active = well fitted curve in the direction sought with a large enough effect; inconclusive = small, poorly fitted or top-dose-only effect, or another doubt; inactive = no such curve, though single readings can be large; an effect the other way counts as inactive or inconclusive. Potency is read from the fitted curve at half-maximal effect.

SMILES | HT1080-NT tox | KB-V1 MDR tox | HT1080 IDH1KD tx | SW480 rerep | MCF10A rereplic | KB-3-1 cytotox
Cc1occc1C(=O)N/N=C/C=C/c1ccccc1 | -8% | i | -6% | 70% | 29% | i
COc1ccccc1N(C)S(=O)(=O)c1ccc(C(=O)N2CCCC(C(F)(F)F)C2)cc1 (stereo not drawn) | -13% | i | 0% | 4.6µM* | 8% | i
CC(=O)N1CCC2(CC1)C/C(=N\NC(=S)Nc1ccc(C)cc1)c1cc(O)ccc1O2 | ? | i | ? | 28% | 23µM* | ?
CC(=O)c1c(C)[nH]c(C(=O)N2CCN(c3cc(Cl)ccc3C)CC2)c1C | 16µM* | i | 23µM* | 9.2µM* | 10µM* | 4.6µM*
Cc1ccc(-c2csc3nc4c5ccccc5c(NCCCN(C)C)nn4c(=O)c23)cc1 | 0% | i | -1% | ? | 18µM* | ?
O=C(CN1C(=O)COc2ccc(S(=O)(=O)Nc3ccccc3)cc21)NCc1ccccc1Cl | / | i | / | / | / | i
C=CCOc1c(OC)cc(/C=N/Nc2cccc(C(=O)O)c2)c(Br)c1Br | ? | i | ? | 2.1µM* | 21µM* | i
Cc1ccc(Cn2c(=O)n(CCc3ccccc3)c(=O)c3c(C)c(C)sc32)cc1 | / | i | / | / | / | i
Cc1c(C(=O)NCCc2ccc(Cl)cc2)cccc1-n1cnc2cccnc21 | / | i | / | / | / | i
COc1nc(OC)nc(N2CCC(C(=O)NC3CCCCCC3)CC2)n1 | -1% | 10µM* | 1% | -9% | -3% | i
CN(CC(=O)NCc1cccs1)S(=O)(=O)c1cccc2nsnc12 | -1% | 21µM* | 0% | -1% | -2% | i
COCCNC(=O)c1cnn(-c2ccc(C)cc2C)c1C1CCN(C(=O)OC(C)(C)C)CC1 | / | i | / | / | / | i
CC(C)(C)OC(=O)N1CCCC1C(=O)NCCc1ccccc1 (stereo not drawn) | 10% | i | 15% | 0% | ? | i
Cn1c(C(=O)N2CCN(c3ccc(Cl)cc3)CC2)cc2c(=O)[nH]c3ccccc3c21 | -8% | i | -4% | 1% | ? | i
O=C(CCCn1c(=O)c2sccc2n(CC(=O)OCc2ccccc2)c1=O)NCc1ccco1 | -1% | i | 17% | 0% | 18% | i
CC(C)(C)NC(=O)CSc1nc2ccc(NC(=O)CSc3nnnn3Cc3ccccc3)cc2s1 | -5% | i | 16µM* | -3% | 15% | i
C/C(=N\NC(=O)c1c(C)nc2ccccn12)c1ccc(C(C)(C)C)cc1 | -25% | ? | -27% | ? | 18µM* | i
Cc1ccc(C)c(S(=O)(=O)N2CCN(C(=O)CCNS(=O)(=O)c3ccccc3)CC2)c1 | -3% | ? | 3% | 1% | 9% | i
CCOC(=O)c1c(NC(=O)c2cc3nc(-c4ccccc4)cc(C(F)(F)F)n3n2)sc2c1CCC(C)C2 (stereo not drawn) | / | i | / | / | / | i
Oc1nc(Nc2cccc(Cl)c2)sc1/C=C1\C=Nc2ccccc21 | ? | ? | ? | ? | 7.3µM* | ?
COc1ccc(OC)c(NC(=O)Nc2cccc3ccccc23)c1 | 2% | 7.3µM* | 9% | -2% | ? | i
CC(C(=O)Nc1ccccc1)c1ccc(-c2ccccc2)c(F)c1 (stereo not drawn) | ? | i | 21µM* | 5% | 2% | ?
COC1=C(Nc2ccc(OC)cc2)C(=O)C(OC)=C(Nc2ccc(OC)cc2)C1=O | 6% | i | 14% | 0% | -2% | i
COc1ccccc1NC(=O)c1nc(S(=O)(=O)Cc2ccccc2)ncc1Cl | 12µM* | ? | 3.7µM* | ? | ? | 7.3µM*
Cc1cc(=O)n2nc(N3CCC(C(=O)Nc4c(C)cccc4C)CC3)sc2n1 | / | i | / | / | / | i
SMILES | HT1080-NT tox | KB-V1 MDR tox | HT1080 IDH1KD tx | SW480 rerep | MCF10A rereplic | KB-3-1 cytotox
O=C(O)c1ccccc1C(=O)NCc1ccc(F)cc1 | 1% | i | 10% | 0% | -21% | i
O=C(COc1ccccc1C(=O)OCC(=O)Nc1cccc2ccccc12)Nc1ccc(Br)cc1 | / | i | / | / | / | i
C/C(=N\NC(=O)c1ccc(Cl)cc1)c1ccccn1 | ? | ? | ? | ? | 3.7µM* | ?
CCOC(=O)N(C)c1c(CC)nc2c(OCc3cccc(Cl)c3)cccn12 | -22% | i | -27% | / | / | i
COc1ccc(-c2coc3cc4oc(=O)c5ccccc5c4cc23)cc1F | ? | ? | ? | 2.5µM* | ? | ?
Cc1ccc(CNC(=O)c2cc3c(=O)n4ccccc4nc3n(CC3CCCO3)c2=N)cc1 (stereo not drawn) | 5% | ? | 7% | ? | 2.1µM* | i
CC1(C(=O)Nc2ccc3c(c2)OCO3)Cc2c(-c3ccccc3)ccnc2O1 (stereo not drawn) | -25% | ? | ? | / | / | ?
COc1cccc(/C=N/n2c(=S)n(C)c3cc(C)c(C)cc32)c1OC | -3% | 16µM* | -1% | -4% | 6% | i
Cc1ccccc1Oc1nc(-c2ccccn2)nc2ccccc12 | ? | 9.2µM* | -27% | 1% | 14% | i
C=CCN(c1ccccc1Cl)S(=O)(=O)c1cccc(C(=O)NCCc2ccc(OC)cc2)c1 | -1% | 2.3µM* | -15% | 12% | 30% | 23µM*
CCCCN(CC)CCNC(=O)CN1C(=O)COc2ccc(S(=O)(=O)N3CCOCC3)cc21 | / | ? | / | / | / | i
CCOC(=O)c1c(-c2ccc(C)cc2)csc1NC(=O)/C(C#N)=C/c1ccc(O)c(OC)c1 | -1% | i | -2% | ? | 21µM* | i
CC(=O)c1c(C)[nH]c(C(=O)CSc2nnc(-c3ccco3)n2Cc2ccccc2)c1C | -1% | 18µM* | -20% | -2% | 15% | i
CC(=O)NCCNC(=O)c1ccc(Sc2ccccc2)c([N+](=O)[O-])c1 | -3% | i | -2% | 2% | ? | i
Cc1cc(C)c(C(N)=O)c(SCC(=O)c2ccc(Cl)cc2)n1 | 0% | i | -6% | ? | ? | i
Cc1cc(C)n(Cc2ccc(F)cc2)c(=O)c1C#N | -1% | ? | -2% | -5% | -4% | i
Cc1ccccc1NC(=S)N/N=C1\CC(C)(C)Oc2ccc(O)cc21 | -30% | i | -20% | 19% | 16% | ?
Cc1cccc(C)c1NC(=O)c1ccc2nc(CCc3ccccc3)oc2c1 | / | i | / | / | / | ?
CC(CC(=O)NCc1ccc(Cl)cc1)CC1=NS(=O)(=O)c2ccccc2N1 (stereo not drawn) | / | i | / | / | / | i
